Hits are enriched below; roughly 3.8% of the tested compounds scored in any of these assays.
VDR inhibitor: inhibitors of human vitamin D receptor. 0.93% of 400,000 active. Potency, µM, for the others: max response, negative = inhibition, most hits filed as inhibitors. VDR-SRC2-3 peptide fluorescence polarization, 2 h; also: potency is read from the fitted curve at half-maximal effect; % is scaled to controls: 0 for no effect and ±100 for the full control effect
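Signal is fluorescence polarization, reporting how far test compounds block the interaction of VDR with the SRC2-3 coregulator peptide after a 2 h room-temperature incubation.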
PLK1 PBD block: PLK1 (human) polo-box domain binding inhibition | P53350 | Plk1 PBD binding of FITC phosphopeptide, fluorescence polarization | Potency, µM, for the others: max response, negative = inhibition, usual class: inhibitors | 2.8% of 360,000 active | AID 720504; also: potency is read from the fitted curve at half-maximal effect; series mostly up to about 57 µM; % is scaled to controls: 0 for no effect and ±100 for the full control effect; nearly all actives have a fitted effect of over 65% in size
hERG WT inh: inhibitors of human wildtype KCNH2 potassium channel; activity change, % at 1.84 µM; U2OS, BacMam KCNH2, thallium flux FluxOr; active compounds read low; AID 720551; 0.37% of 340,000 active;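 active = maximum activity change below -70%; inconclusive = maximum activity change between -70% and -50%; inactive = maximum activity change above -50%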; also: % is scaled to controls: 0 for no effect and ±100 for the full control effect
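U2OS cells were transduced with wild-type KCNH2 virus (2.03 x 10^8 / mL) for 4 h at room temperature, then cultured overnight at 37 C. Thallium flux was read with FluxOr dye. Rate constants were normalized to DMSO controls.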
MBNL1 CUG block: inhibitors of human MBNL1 binding to CUG repeat RNA. Q9NR56. TR-FRET MBNL1-His/biotin-(CUG)12 binding, 665/545 ratio. Potency, µM (top dose mostly 57.5 µM), inactives show at the highest dose activity change, negative = inhibition, hits mostly inhibitors. 0.036% of 280,000 active. AID 2675; active = well fitted inhibition curve with a large enough effect in the signal ratio, with a control signal flat, not every such curve was filed as active; inconclusive = small, poorly fitted or top-dose-only effect, or effect the other way, or a change in a side signal; inactive = no such curve, though single readings can be large or run the other way; the % refers to the signal ratio; also: potency is read from the fitted curve at half-maximal effect; % is scaled to controls: 0 for no effect and ±100 for the full control effect
Target sequence (Q9NR56 whole entry, looked up): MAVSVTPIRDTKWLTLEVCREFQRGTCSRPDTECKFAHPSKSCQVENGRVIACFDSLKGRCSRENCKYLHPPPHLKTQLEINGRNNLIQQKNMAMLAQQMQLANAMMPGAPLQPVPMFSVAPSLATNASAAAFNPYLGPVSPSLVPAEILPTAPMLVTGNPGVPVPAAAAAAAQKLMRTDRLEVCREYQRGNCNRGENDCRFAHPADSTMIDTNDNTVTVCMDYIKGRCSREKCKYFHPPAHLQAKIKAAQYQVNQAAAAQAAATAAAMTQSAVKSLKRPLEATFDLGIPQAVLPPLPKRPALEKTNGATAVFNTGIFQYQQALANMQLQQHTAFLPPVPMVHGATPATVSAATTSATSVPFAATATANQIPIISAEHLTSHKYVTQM
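MBNL1-His + Biotin-(CUG)12, cpd titration 92 nM–58 uM; Tb anti-His Ab 0.055 ng/ul, SA-XL665 5 nM (final); 60 min RT; ratiometric 665/545 nm, Ex 340 nm; normalized to buffer and full-complex controls.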
CBFb RUNX1 block: inhibitors of human CBF-beta and RUNX1 interaction; Q01196+Q13951; AlphaScreen CBFb-His/RUNX1-biotin binding, biochemical; Potency, µM (titrated, usually from 59.8 µM), inactives show at the highest dose activity, negative = inhibition, most hits filed as inhibitors; 230,000 tested, under 10 active; AID 1477; also: % of control where 0% means no effect
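Compounds were screened at multiple concentrations against a preformed CBF-beta(His)/RUNX1(biotin) complex (30 nM of each) for 15 min at room temperature, followed by 90 min with nickel and streptavidin beads and AlphaScreen reading.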
KCNH2 3.1 inh: KCNH2 3.1 (human) potassium channel inhibition. activity change, % (tested at about 1.8 µM). U2OS KCNH2 3.1, thallium flux FluxOr; active compounds read low. 0.95% of 340,000 active;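 active = maximum activity change below -70%; inconclusive = maximum activity change from -70% to -50%; inactive = maximum activity change above -50%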;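 also: thallium influx rate constant from kinetic fluorescence after stimulation buffer; % is scaled to controls: 0 for no effect and ±100 for the full control effect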
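Thallium flux via FluxOr fluorescence (Red40 quencher, 45 min loading) in U2OS cells virally expressing the KCNH2 3.1 isoform (1.77 x 10^8 /mL virus, overnight at 37 C). Rate constants from 2-min kinetic reads post-stimulation, normalised to positive and negative controls.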
* hit, by the source's call; ? = inconclusive; . = no result shown. Unless noted, calls follow the shape of the dose curve; as a rule, active = well fitted curve in the direction sought with a large enough effect; inconclusive = small, poorly fitted or top-dose-only effect, or another doubt; inactive = no such curve, though single readings can be large; an effect the other way counts as inactive or inconclusive.

SMILES | VDR inhibitor | PLK1 PBD block | hERG WT inh | MBNL1 CUG block | CBFb RUNX1 block | KCNH2 3.1 inh
CC(C)Nc1nc2ccccc2c(=O)[nH]1 | ? | 21µM* | -1 | -9% | 10% | 0
CC(C)C[C@H](NC(=O)[C@H](Cc1ccccc1)NC(=O)CNC(=O)[C@H](CCC(=O)O)NC(=O)[C@H](CCCNC(=N)N)NC(=O)[C@H](C)NC(=O)[C@H](C)NC(=O)[C@@H](N)CC(=O)O)C(=O)N[C@@H](CC(=O)O)C(=O)N[C@H](C(=O)N[C@@H](CC(C)C)C(=O)N[C@H](C(=O)N[C@H](C(=O)N[C@@H](CC(C)C)C(=O)N[C@@H](Cc1cnc[nH]1)C(=O)N[C@@H](CCCNC(=N)N)C(=O)N[C@@H](C)C(=O)NCC(=O)N[C@@H](C)C(=O)N[C@@H](CCCNC(=N)N)C(=O)O)C(C)C)C(C)C)[C@@H](C)O | 16% | . | . | . | -1% | .
Cc1ccc(C(=O)N/C(=C\c2cccs2)C(=O)NCCCn2ccnc2)cc1 | -12% | 2% | -181* | 21% | -4% | -99*
COc1cc(NC(=O)Cc2cccs2)cc(OC)c1 | -8% | 3.4µM* | -6 | 1% | 7% | -13
O=C(O)c1cccc(-c2nnn(Cc3ccccc3)n2)c1 | -9% | 1% | -25 | 2% | 10% | 2
CCCCCCCc1ccc(-c2ccc(O)cc2)nc1 | 0% | 24µM* | -7 | -4% | 8% | -31
COCCCNC(=O)C1Cc2cc(S(=O)(=O)N3CCCC3)ccc2N1C(C)=O (centres undefined) | ? | 21µM* | -2 | 2% | . | 9
COc1ccc2c(CNCCc3ccc(SC)cc3)c(C(=O)O)n(Cc3ccc(F)cc3)c2c1 | 10% | . | . | . | . | .
CCOC(=O)C1CCCN(C(=O)Cc2ccc(OC)c(OC)c2)C1 (centres undefined) | -1% | -12% | -1 | -1% | 0% | 0
CC(=O)N1CCc2c(sc3c2c(=O)n(Cc2ccccc2)c(=O)n3Cc2cccc(Cl)c2)C1 | -13% | . | . | . | . | .
COc1ccc(NC(=O)c2oc3ccccc3c2NC(=O)c2cc(=O)c3ccccc3o2)cc1 | 5% | . | . | . | . | .
Oc1ccc(N=Cc2ccc(O)c(O)c2)cc1 | ? | 21µM* | 1 | ? | 6% | -22
CCc1sc(/C=C(/C#N)C(N)=S)cc1[N+](=O)[O-] | ? | 5.3µM* | 0 | ? | ? | 3
Cc1ccc(-c2[nH][nH]c(=O)c(=O)c2N=Nc2ccccc2)cc1 | -18% | 30µM* | 6 | -15% | 10% | 14
O=C1NC(=S)S/C1=C\c1cc2ccccc2nc1N1CCCCC1 | -6% | 11µM* | -4 | . | 2% | 4
COCCNC(=S)Nc1ccc(N2CCOCC2)c(S(=O)(=O)Nc2ccc(Cl)cc2)c1 | . | 2.4µM* | 8 | . | . | -2
CC1(C)CC(N2CCCC2)=CC(=[N+]2CCCCCC2)C1 | -19% | 30µM* | -8 | -8% | -13% | -25
COc1ccc(C)cc1NC(=O)c1nnn(CC(=O)Nc2c(C)cccc2C)c1N | 18% | . | . | . | . | .
CCOc1ccccc1OC(=O)c1cc2ccccc2oc1=O | ? | 21µM* | . | ? | 7% | 8
O=C(c1ccccc1)c1coc2ccc(O)c(CN3CCOCC3)c12 | -11% | 21µM* | 4 | -6% | -4% | -13
COc1cc(NC(=O)c2cccc(Cl)c2)c(OC)cc1NC(=O)CN1CCCCC1 | -25% | 30µM* | -1 | -2% | 8% | 5
Oc1ccccc1CN1CCC(C(O)(c2ccccc2)c2ccccc2)CC1 | -11% | -5% | 3 | 34% | 6% | -86*
O=C(NCc1ccc2c(c1)OCO2)c1ccc2c(c1)N(Cc1ccccc1F)C(=O)c1ccccc1S2=O (centres undefined) | -22% | . | . | . | . | .
O=C(CSc1nc2c([nH]c3ccccc32)c(=O)n1-c1cccc(Cl)c1)NCC1CCCO1 (centres undefined) | 3% | . | . | . | . | .

Screening data from PubChem.
